Measured values published in the supplement of paper PMC8728848.
Shown is part of a subset that was picked to be rich in the strongest signals.

Columns and labels:
Assay in all cases: glycan array binding signal (z-score within array); higher = stronger binding
Conditions in all cases: glycan notation: IUPAC condensed, linker removed
[1] = molecular target: Gal(b1-4)GlcNAc(b1-3)Gal(b1-4)GlcNAc(b1-3)GalNAc
Outline: (§1)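 Glycan array binding is given as a within-array Z-score, which can be read as non-binding when negative. The arrays, 3228 of them, came from the Consortium for Functional Glycomics database and were retained only where the protein sequence was available. Z-scores were averaged across arrays of the same protein sequence at different concentrations or buffers and across linkers.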

[2] = molecular target: Gal(b1-4)GlcNAc(b1-3)Gal(b1-4)GlcNAc(b1-6)[Gal(b1-3)]GalNAc
Outline: as §1

Gal(b1-6)Gal = molecular target: Gal(b1-6)Gal
Outline: as §1

[3] = molecular target: Gal3S(b1-4)[Fuc(a1-3)]GlcNAc6S
Outline: as §1

Gal3S4S(b1-4)GlcNAc = molecular target: Gal3S4S(b1-4)GlcNAc
Outline: as §1

Gal4S6S(b1-4)GlcNAc = molecular target: Gal4S6S(b1-4)GlcNAc
Outline: as §1

Gal6S(b1-3)GlcNAc = molecular target: Gal6S(b1-3)GlcNAc
Outline: as §1

Gal6S(b1-3)GlcNAc6S = molecular target: Gal6S(b1-3)GlcNAc6S
Outline: as §1

Gal6S(b1-4)Glc = molecular target: Gal6S(b1-4)Glc
Outline: as §1

Gal6S(b1-4)Glc6S = molecular target: Gal6S(b1-4)Glc6S
Outline: as §1

Gal6S(b1-4)GlcNAc6S = molecular target: Gal6S(b1-4)GlcNAc6S
Outline: as §1

Glc(a1-4)Glc = molecular target: Glc(a1-4)Glc
Outline: as §1

[4] = molecular target: GlcNAc(a1-4)Gal(b1-4)GalNAc
Outline: as §1

[5] = molecular target: GlcNAc(a1-4)Gal(b1-4)GlcNAc(b1-3)Gal(b1-4)GlcNAc(b1-3)Gal(b1-4)GlcNAc
Outline: as §1

[6] = molecular target: GlcNAc(a1-4)Gal(b1-4)GlcNAc(b1-3)Gal(b1-4)[Fuc(a1-3)]GlcNAc(b1-3)Gal(b1-4)[Fuc(a1-3)]GlcNAc
Outline: as §1

[7] = molecular target: GlcNAc(b1-2)[GlcNAc(b1-4)]Man(a1-3)[GlcNAc(b1-2)Man(a1-6)]Man(b1-4)GlcNAc(b1-4)GlcNAc
Outline: as §1

[8] = molecular target: GlcNAc(b1-3)Gal(b1-4)GlcNAc(b1-2)Man(a1-3)[GlcNAc(b1-3)Gal(b1-4)GlcNAc(b1-2)Man(a1-6)]Man(b1-4)GlcNAc(b1-4)[Fuc(a1-6)]GlcNAc
Outline: as §1

[9] = molecular target: GlcNAc(b1-3)Gal(b1-4)GlcNAc(b1-3)Gal(b1-4)GlcNAc(b1-2)Man(a1-3)[GlcNAc(b1-3)Gal(b1-4)GlcNAc(b1-3)Gal(b1-4)GlcNAc(b1-2)Man(a1-6)]Man(b1-4)GlcNAc(b1-4)[Fuc(a1-6)]GlcNAc
Outline: as §1

[10] = molecular target: GlcNAc(b1-3)Gal(b1-4)GlcNAc(b1-3)Gal(b1-4)GlcNAc(b1-3)Gal(b1-4)GlcNAc(b1-2)[GlcNAc(b1-3)Gal(b1-4)GlcNAc(b1-3)Gal(b1-4)GlcNAc(b1-3)Gal(b1-4)GlcNAc(b1-6)]Man(a1-6)[GlcNAc(b1-3)Gal(b1-4)GlcNAc(b1-3)Gal(b1-4)GlcNAc(b1-3)Gal(b1-4)GlcNAc(b1-2)Man(a1-3)]Man(b1-4)GlcNAc(b1-4)[Fuc(a1-6)]GlcNAc
Outline: as §1

[11] = molecular target: GlcNAc(b1-3)Gal(b1-4)GlcNAc(b1-3)Gal(b1-4)GlcNAc(b1-3)Gal(b1-4)GlcNAc(b1-3)Gal(b1-4)GlcNAc(b1-2)Man(a1-3)[GlcNAc(b1-3)Gal(b1-4)GlcNAc(b1-3)Gal(b1-4)GlcNAc(b1-3)Gal(b1-4)GlcNAc(b1-3)Gal(b1-4)GlcNAc(b1-2)Man(a1-6)]Man(b1-4)GlcNAc(b1-4)[Fuc(a1-6)]GlcNAc
Outline: as §1

[12] = molecular target: GlcNAc(b1-3)Gal(b1-4)GlcNAc(b1-6)[Gal(b1-3)]GalNAc
Outline: as §1

GlcNAc(b1-3)Man = molecular target: GlcNAc(b1-3)Man
Outline: as §1

GlcNAc(b1-6)GalNAc = molecular target: GlcNAc(b1-6)GalNAc
Outline: as §1

[13] = molecular target: Man(a1-2)Man(a1-2)Man(a1-6)[Man(a1-3)]Man
Outline: as §1

[14] = molecular target: Man(a1-2)Man(a1-3)[Man(a1-2)Man(a1-6)]Man
Outline: as §1

[15] = molecular target: Man(a1-2)Man(a1-3)[Man(a1-6)]Man(a1-6)[Man(a1-2)Man(a1-3)]Man(b1-4)GlcNAc(b1-4)GlcNAc
Outline: as §1

Man(a1-6)Man = molecular target: Man(a1-6)Man
Outline: as §1

MurNAc(b1-4)GlcNAc = molecular target: MurNAc(b1-4)GlcNAc
Outline: as §1

[16] = molecular target: Neu5Ac(a2-3)Gal(b1-3)[Fuc(a1-4)]GlcNAc(b1-3)Gal(b1-4)[Fuc(a1-3)]GlcNAc
Outline: as §1

[17] = molecular target: Neu5Ac(a2-3)Gal(b1-4)GlcNAc(b1-3)Gal(b1-3)GlcNAc
Outline: as §1

B1: SP16664B-bot-474-25-474 (Bacteroides ovatus) (protein)
chain: CEEDIEIGNKIDESSYLASTQLSGLLLDENTNKNSSVIELRNNEYSTNVVFRLSKLPQKGVDVQIAVEESYAAIYNTIHETDFEVFPAANVKIANNGTFVLAPDDKVTPSVKVTLTAFDGMEEDKTYIVPLTVTSSTEGVTFTETSKHMVLLVQDYRNKPNTNKGEDAVQTVLYFEVNDTNPLNALEFLTESGKYFFDHIVLFAANINWDPEKQRVYLANNENVQFLLDNNDKYLQPLRKAGMKIIISILGNHDEAGVAQLSDMGAREFARELAAYCRAYNLDGVAFDDEYSNSPDLSNPWLASPSAYAGSRLMYECKAVMPEKIVSLYNLGNMYSSSLQVIDGIEPGQYCDYAVADYGGAAGPGTGMTLKQCAGMSIELRRGSGNSSESTARSRKEAGYGYYMFFALDPSLYGSQVYRCQSVCKGLYDETLVYPSYYYKKNSTEREAIN
glycan array binding signal (z-score) [1]: 1.54 | glycan array binding signal (z-score) [2]: 0.334 | glycan array binding signal (z-score) (Gal(b1-6)Gal): -0.141 | glycan array binding signal (z-score) [3]: 0.545 | glycan array binding signal (z-score) (Gal3S4S(b1-4)GlcNAc): 0.303 | glycan array binding signal (z-score) (Gal4S6S(b1-4)GlcNAc): -0.008 | glycan array binding signal (z-score) (Gal6S(b1-3)GlcNAc): 0.118 | glycan array binding signal (z-score) (Gal6S(b1-3)GlcNAc6S): 0.522 | glycan array binding signal (z-score) (Gal6S(b1-4)Glc): -0.453 | glycan array binding signal (z-score) (Gal6S(b1-4)Glc6S): 0.797 | glycan array binding signal (z-score) (Gal6S(b1-4)GlcNAc6S): -0.289 | glycan array binding signal (z-score) (Glc(a1-4)Glc): -0.119 | glycan array binding signal (z-score) [4]: 0.293 | glycan array binding signal (z-score) [5]: -0.159 | glycan array binding signal (z-score) [6]: 4.58 | glycan array binding signal (z-score) [7]: 0.16 | glycan array binding signal (z-score) [8]: 0.352 | glycan array binding signal (z-score) [9]: 11.2 | glycan array binding signal (z-score) [10]: 0.018 | glycan array binding signal (z-score) [11]: 0.334 | glycan array binding signal (z-score) [12]: 1.57 | glycan array binding signal (z-score) (GlcNAc(b1-3)Man): 0.501 | glycan array binding signal (z-score) (GlcNAc(b1-6)GalNAc): -0.234 | glycan array binding signal (z-score) [13]: -0.417 | glycan array binding signal (z-score) [14]: -0.568 | glycan array binding signal (z-score) [15]: -0.368 | glycan array binding signal (z-score) (Man(a1-6)Man): 0.198 | glycan array binding signal (z-score) (MurNAc(b1-4)GlcNAc): -0.181 | glycan array binding signal (z-score) [16]: 0.654 | glycan array binding signal (z-score) [17]: -0.055
